The whole screen tested about 330,000 compounds, of which about 4,900 (1.5%) were called active. This excerpt belongs to a sample that is enriched for actives. Values without a mark were called inactive.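 How the source made its calls: active means inhibition above about 50% at the single test dose (limit read from the data); inactive means the rest.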
Target: Sentrin-specific protease 7 (Homo sapiens) (UniProt Q9BQF6)
Assay: blockers of human SENP7 peptidase activity – biochemical, luminescence, uHTS, primary screen (AID 434973);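 further: plate controls were DMSO with enzyme for no effect and no enzyme buffer wells for full effect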
Settings: recombinant SENP7, Z-RLRGG-aminoluciferin luminescence, 40 min; at 5 µM; hits give high values

Compound | inhibition
Cc1cc2nc(-c3ccc(NC(=O)c4cccnc4)cc3)oc2cc1C | -3.95%
O=C(COC(=O)c1ccncc1)c1ccccc1 | -15%
CCCCSc1nnc(-c2ccc(C)cc2)o1 | 58.9% (active)
Cc1ccc(NC(=O)CN(C)CC(=O)Nc2cccc(F)c2)cc1[N+](=O)[O-] | -3.97%
CN(Cc1nc2ccccc2s1)C(=O)c1ccc(F)cc1 | 0.624%
C[N+](C)(C)CCNC(=O)c1c(O)c2c([nH]c1=O)CCCC2 | 4.83%
Cc1ccc(-c2cc(N)on2)cc1 | -4.29%
O=C(Nc1ccc2sc3ccccc3c(=O)c2c1)c1ccccc1Cl | 51.8% (active)
Cc1ccc(C)c(N2C(=O)CS/C2=N\NC(=O)c2ccccc2Cl)c1 | -12.9%
COc1ccc(Nc2nc(-c3ccccc3)cs2)cc1 | 95.8% (active)
COC(=O)c1ccc(S(=O)(=O)N(CCO)Cc2ccccc2)n1C | 1.52%
O=C(CN1C(=O)NC2(CCCC2)C1=O)NCC1CCCO1 (configuration not stated) | 4.93%
CCOC(=O)CCP(=O)(O)C(O)(c1ccccc1)c1ccccc1 | -5.54%
CCOCCCNC(=O)C1(O)c2cc(Br)ccc2NC(=O)N1c1ccc(C)c(C)c1 (configuration not stated) | 8.05%
O=C(COC(=O)c1ccc(Br)o1)NC12CC3CC(CC(C3)C1)C2 | 7.39%
CCC(C)C(NC(=O)C1CCC(=O)N1C(=O)OCc1ccccc1)C(=O)NC(C(=O)N1CCCC1C(N)=O)C(C)CC (configuration not stated) | -7.38%
CC(C)n1cnc2c(NCc3ccccc3)cc(N[C@@H](CO)Cc3ccccc3)cc21 | 35.9%
C=CCNC(=S)N1CCN(CCN=Cc2c(C)[nH]n(-c3ccc([N+](=O)[O-])cc3)c2=O)CC1 | 87.2% (active)
COc1ccc(/C=C2\SC(=S)N(CCC(=O)Nc3cccc(C(=O)O)c3)C2=O)cc1OC | -3.5%
O=C(Nc1ccc(Cl)cc1)c1cc2nc(C3CC3)cc(C(F)(F)F)n2n1 | 2.83%
O=C(c1cccc([N+](=O)[O-])c1)N1CCN(C(=O)c2ccco2)CC1 | 3.1%
Cc1cccc(C(=O)N[C@H](C(=O)NCc2cccs2)C(C)C)c1 | 2.96%
O=C(CCNC(=O)C1CCN(S(=O)(=O)c2ccccc2)CC1)NC1CC1 | -2.25%
CCn1nccc1C(=O)Nc1ccc(Cl)c(Cl)c1 | 63.8% (active)
CC(C)(C)c1ccc(NC(=O)NCc2ccco2)cc1 | 90.7% (active)

Compound | inhibition
O=C(Nc1nc(-c2cccnc2)cs1)c1ccccc1F | 28.5%
COc1cc(NC(=O)c2cc([N+](=O)[O-])ccc2Br)ccc1NC(=O)c1ccco1 | -5.49%
Nc1nonc1-n1nnc(C(=O)N/N=C/c2ccc(Cl)cc2)c1-c1ccc2c(c1)OCO2 | -3.14%
OC(c1nnc(-c2ccccc2)o1)c1cccs1 (configuration not stated) | 2.83%
CCOCCCNC(=S)N1CCC(NC(=O)C2CCCCC2)CC1 | -2.06%
COC(=O)c1ccc(NC(=O)CSc2nnc(Cc3cccn3C)n2-c2ccc(F)cc2)cc1 | 9.96%
NC1=NN(c2cccc(C(=O)O)c2)C(=O)C1 | 5.47%
COc1cccc(NCCC(=O)c2cccc([N+](=O)[O-])c2)c1 | 13.1%
Cn1c(CCN2CCCCCC2)nc2cc(NC(=O)Nc3ccccc3)ccc21 | 10%
C[C@@H](NC(=O)OC(C)(C)C)c1nnc(S(=O)(=O)Cc2ccccc2)o1 | -2.96%
CCOC(=O)CSc1nnc(-c2ccc([N+](=O)[O-])cc2)o1 | -2.17%
CC(=O)c1sc(NC(=O)c2ccc(C)cc2)nc1C | 71.5% (active)
CCOC(=O)c1cccnc1NC(=O)c1ccncc1 | -6.19%
O=C(N/N=C/c1ccc(OC(=O)c2ccccc2Cl)cc1)c1ccc(O)cc1 | 4.1%
O=C(CSc1nnnn1-c1ccc(O)cc1)N1N=C(c2ccc3ccccc3c2)CC1c1ccccc1 (configuration not stated) | 2.06%
C/C(=N\NC(=O)c1ccccc1F)c1ccccn1 | 64.2% (active)
O=C(Nc1ccccc1)c1ccc2nsnc2c1 | 35.8%
CCCCNC(=O)OC(C)CNC(=O)OC (configuration not stated) | -1.91%
O=C(c1ccc2nc(N3CCOCC3)sc2c1)N1CCN(c2ccc(Cl)cc2)CC1 | 0.5%
CCOc1ccc(NC(=O)COC(=O)C2CCC(=O)N2)c([N+](=O)[O-])c1 (configuration not stated) | -6.28%
Cc1ccc2cc3cc(C(=O)N4CCCCCC4)oc3nc2c1 | 55.3% (active)
CCc1ccc(C(=O)COC(=O)c2ccco2)cc1 | 68.9% (active)
CCc1ccc2oc(-c3ccc(N)cc3)nc2c1 | 97.1% (active)
CC(C)c1ccc(S(=O)(=O)N2CCC3(CC2)OCCO3)cc1 | 3.85%
Nc1nonc1-c1noc(-c2ccc(Br)o2)n1 | 9.66%

Compound | inhibition
CCOc1ccc(C(=O)Nc2cccc(SC)c2)cc1 | 88.7% (active)
O=[N+]([O-])c1cc(S(=O)(=O)CCCN2CCOCC2)ccc1F | -6.87%
COc1ccc(CNC(=O)CN(Cc2ccccc2Cl)C(=O)c2csnn2)cc1 | -0.595%
COc1ccc(N(C(=O)c2snc(C(N)=O)c2N)C(C(=O)NC2CCCC2)c2ccco2)cc1OC (configuration not stated) | -9.37%
O=C1c2ccccc2C(=O)N1CCC#Cc1ccc2cc(C3(O)CCCCC3)oc(=O)c2c1 | 2.91%
O=C(CSC(=S)N1CCOCC1)c1ccccc1 | 62.7% (active)
Cc1cc(C)nc(-n2ncc3c2CC(c2ccc(C(C)C)cc2)CC3=O)n1 (configuration not stated) | 9.11%
O=C(N/N=C/c1ccc([N+](=O)[O-])cc1)C(=O)N1CCCC1 | -3.45%
CCN1C[C@@H]2[C@@H]3C(=O)N(Cc4ccccc4)C(=O)[C@@H]3[C@](Cc3ccccc3)(C(=O)OC)N2C1=NC1CCCCC1 | 8.17%
O=C(Nc1nnc(Cc2ccccc2)s1)c1cnccn1 | 3.97%
O=C(NCC1CCCO1)c1cc2c(s1)CCCC2 (configuration not stated) | 7.59%
COc1cccc(NC(=O)CN(C)CC(=O)Nc2ccc3c(c2)CCC3)c1 | 10.1%
Cc1ccc(OCC(=O)N2CCN(S(=O)(=O)c3ccc(Cl)s3)CC2)cc1C | 8.22%
Clc1ccc2nc(CSc3ccccc3)cn2c1 | 66.1% (active)
COc1ccc(Br)cc1C(=O)NC(=S)Nc1cc(-c2nc3ccccc3[nH]2)ccc1C | 2.43%
COc1ccc2oc(-c3cccc(NC(=O)CSc4ccc(Cl)cc4)c3)nc2c1 | -4.24%
O=C(Nc1ccc(Cl)cc1)c1ccsn1 | 51% (active)
CC(Sc1sc(=S)sc1SC(C)C(=O)O)C(=O)O (configuration not stated) | -0.431%
COC(=O)Cc1ccc(OC(=O)C2CCN(S(=O)(=O)c3ccc(OC)c(OC)c3)CC2)cc1 | -4.03%
O=C(Nc1ccccc1)c1cc2ccccc2[nH]1 | 76% (active)
O=C1/C(=C/c2coc3ccc(O)cc3c2=O)SC(=S)N1c1ccccc1 | -27.4%
Cc1ccc(Nc2nc(-c3ccc(O)cc3O)cs2)nc1 | -5.69%
COc1ccc2nc(NC(=O)[C@@H]3CCCN3C(=O)c3cccs3)sc2c1 | -10%
COCC1CCN(C(=O)C2CCC(=O)N(Cc3cccc(C(F)(F)F)c3)C2)CC1 (configuration not stated) | 9.9%
C=CCNC(=O)c1cc(-c2ccccc2O)on1 | -13.1%

Compound | inhibition
COc1cc(/C=N/Nc2nc3ccccc3s2)ccc1O | 81.9% (active)
Nc1ccc(-c2nnc(-c3ccccc3)o2)cc1 | 49.9%
CC1Cc2ccccc2N1C1=CC(=O)CC(C)(C)C1 (configuration not stated) | -3.44%
N/C(=N\OC(=O)N1c2ccccc2Sc2ccccc21)c1ccc(Br)cc1 | -8.09%
N/C(=N\OC(=O)CC1CCCCC1)c1ccccc1 | 21.8%
O=C(COC(=O)/C=C/c1cccc(Cl)c1)NCc1cccs1 | 15%
O=C1CN(C(=O)COC(=O)/C=C/c2ccc(F)cc2)c2ccccc2N1 | -6.02%
CCc1ccc(-c2cc(C(=O)NCc3ccco3)c3ccccc3n2)s1 | 6.27%
Cc1nc(Cl)cc(N/N=C/c2ccccc2)n1 | 4.74%
CCOC(=O)c1sc(NC(=O)c2ccncc2)nc1C | 91.1% (active)
CC(C)(C)NC(=O)NCc1ccco1 | -4.67%
O=C(O)CCCN1C(=O)c2ccccc2Sc2ncccc21 | -1.32%
Cn1cccc1C(=O)OCC(=O)c1ccc(Br)s1 | 82.4% (active)
O=C(Nc1ccccc1)c1ccc2c(c1)OCO2 | 88.5% (active)
CCc1ccc(OCC(=O)OCC(=O)c2c(N)n(C)c(=O)n(C)c2=O)cc1 | -1.23%
O=C(NCc1cccnc1)c1cccnc1Sc1ccc(Cl)cc1 | 2.66%
CCC1C(=O)c2ccccc2N(C)C1=O (configuration not stated) | -6.31%
O=C(Nc1ccccc1)Nc1nc2ccccc2s1 | 66% (active)
Cc1ccc(C(=O)Nc2ccc(NC(=O)c3cccs3)cc2)c(C)c1 | -5.29%
Cn1c(=O)c2c(ncn2CC(=O)N/N=C/c2cn[nH]c2-c2ccc(F)cc2)n(C)c1=O | 1.2%
CC(C)c1ccc(C(=O)OC2CCOC2=O)cc1 (configuration not stated) | 5.83%
O=C(CCS(=O)(=O)c1ccccc1Cl)Nc1ccc(S(=O)(=O)Nc2ncccn2)cc1 | 5.16%

— PubChem BioAssay AID434973 (Sanford-Burnham Center for Chemical Genomics, 2010)
